Reference: PubChem BioAssay (EPA / NIEHS)
Activity calls are given as the source filed them. Rule for the calls: active = hit-call score of the fitted dose curve at least 0.9, where 1 is the maximum; inactive = score below 0.9.

Read-out: not listed separately
Test: BSK_SAg_PBMCCytotoxicity: PBMC Cytotoxicity Assessment in the BioMAP Diversity Plus: SAg Assay (AID 2283093);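 note: fitted both ways against DMSO so a hit may be loss or gain of signal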;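 for AC50: PBMC superantigen activated with SEB plus TSST-1 one hour after compound addition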
Conditions: primary human HUVEC with PBMC
Summary of the method: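 PBMC viability by Alamar Blue reduction, fluorescence read at 546/580 nm after 6 h dye exposure. Cells were dosed 1 h before SEB plus TSST-1 activation (20 ng/mL final each), then held 90 h; endothelial/PBMC human co-culture.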

Row | Structure (SMILES) | outcome | AC50
1 | CN(C)C(=O)Cl | inactive | –
2 | CCC(C)(C)c1ccc(O)cc1 | inactive | –
3 | CCOP(=S)(OCC)SCn1nnc2ccccc2c1=O | inactive | –
4 | c1cc2c3c(cccc3c1)CC2 | inactive | –
5 | O=c1ssc(Cl)c1Cl | – | 4.21 µM (active)
6 | O=S(=O)(F)C(F)(F)C(F)(F)C(F)(F)C(F)(F)C(F)(F)C(F)(F)C(F)(F)C(F)(F)F | inactive | –
7 | CCOP(=S)(S)OCC | inactive | –
8 | OCC(F)(F)OC(F)(F)C(F)(F)OC(F)(F)CO | inactive | –
9 | ClC(Cl)(Cl)c1ccccc1 | inactive | –
10 | CC(Cc1ccc(OCC(=O)O)cc1)NCC(O)c1csc(C(F)(F)F)n1 (stereo not given) | inactive | –
11 | O=C(O)C(F)(F)OC(F)(F)C(F)(F)OC(F)(F)C(=O)O | inactive | –
12 | c1ccc(OP(Oc2ccccc2)Oc2ccccc2)cc1 | inactive | –
13 | OCC1CO1 (stereo not given) | inactive | –
14 | NC(=O)C(F)(F)C(F)(F)F | inactive | –
15 | O=[N+]([O-])c1ccccc1 | inactive | –
16 | Nc1ccc(Cl)cc1 | inactive | –
17 | O=[N+]([O-])c1ccc(Cl)c(Cl)c1 | inactive | –
18 | CCOP(=S)(Oc1ccc([N+](=O)[O-])cc1)c1ccccc1 (stereo not given) | inactive | –
19 | CC(C)(C)OOC(C)(C)C | inactive | –
20 | CCCCN(CCCC)N=O | inactive | –
21 | O=C(O)C(Cl)Cl | inactive | –
22 | c1nc[nH]n1 | inactive | –
23 | c1ccc2c(c1)Nc1ccccc1S2 | – | 2.19 µM (active)
24 | COP(=O)(CCC(=O)NCO)OC | inactive | –
25 | CCOS(=O)(=O)OCC | inactive | –
26 | Nc1ccc([N+](=O)[O-])cc1Cl | inactive | –

Read-out: Interleukin-8 (IL8), CXCL8 (gene 3576)
Test: BSK_SAg_IL8: BioMAP Diversity Plus: SAg Assay for Interleukin-8 (IL8) Biomarker Activity (AID 2283094)
Conditions: primary human HUVEC with PBMC; actives raise or lower the signal
Summary of the method: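 Primary human endothelial cells with PBMC, exposed 24 h; IL-8 determined by ELISA, analysed bidirectionally relative to DMSO.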

Row | Structure (SMILES) | outcome | AC50
27 | CN(C)C(=O)Cl | inactive | –
28 | CCC(C)(C)c1ccc(O)cc1 | inactive | –
29 | CCOP(=S)(OCC)SCn1nnc2ccccc2c1=O | inactive | –
30 | c1cc2c3c(cccc3c1)CC2 | inactive | –
31 | O=c1ssc(Cl)c1Cl | – | 8.19 µM (active)
32 | O=S(=O)(F)C(F)(F)C(F)(F)C(F)(F)C(F)(F)C(F)(F)C(F)(F)C(F)(F)C(F)(F)F | inactive | –
33 | CCOP(=S)(S)OCC | inactive | –
34 | OCC(F)(F)OC(F)(F)C(F)(F)OC(F)(F)CO | inactive | –
35 | ClC(Cl)(Cl)c1ccccc1 | inactive | –
36 | CC(Cc1ccc(OCC(=O)O)cc1)NCC(O)c1csc(C(F)(F)F)n1 (stereo not given) | inactive | –
37 | CC(C)(C)c1ccc(O)cc1 | inactive | –
38 | O=C(O)C(F)(F)OC(F)(F)C(F)(F)OC(F)(F)C(=O)O | inactive | –
39 | c1ccc(OP(Oc2ccccc2)Oc2ccccc2)cc1 | inactive | –
40 | OCC1CO1 (stereo not given) | inactive | –
41 | NC(=O)C(F)(F)C(F)(F)F | inactive | –
42 | O=[N+]([O-])c1ccccc1 | inactive | –
43 | Nc1ccc(Cl)cc1 | inactive | –
44 | O=[N+]([O-])c1ccc(Cl)c(Cl)c1 | inactive | –
45 | CCOP(=S)(Oc1ccc([N+](=O)[O-])cc1)c1ccccc1 (stereo not given) | inactive | –
46 | CC(C)(C)OOC(C)(C)C | inactive | –
47 | CCCCN(CCCC)N=O | inactive | –
48 | Cc1ccc(O)cc1C | inactive | –
49 | O=C(O)C(Cl)Cl | inactive | –
50 | c1nc[nH]n1 | inactive | –
51 | c1ccc2c(c1)Nc1ccccc1S2 | inactive | –
52 | COP(=O)(CCC(=O)NCO)OC | inactive | –
53 | CCOS(=O)(=O)OCC | inactive | –
54 | Nc1ccc([N+](=O)[O-])cc1Cl | inactive | –

Read-out: not listed separately
Test: BSK_SAg_Proliferation: Cell Proliferation Assessment in the BioMAP Diversity Plus: SAg Assay (AID 2283095);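 note: relative cell number as total protein by SRB absorbance in sub-confluent culture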
Conditions: primary human HUVEC with PBMC
Summary of the method: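 A human primary co-culture of umbilical vein endothelium and blood mononuclear cells receives compound; relative cell number is quantified at 96 h by SRB staining and 560 nm absorbance, with DMSO-referenced bidirectional curve fitting.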

Row | Structure (SMILES) | outcome | AC50
55 | CN(C)C(=O)Cl | inactive | –
56 | CCC(C)(C)c1ccc(O)cc1 | inactive | –
57 | CCOP(=S)(OCC)SCn1nnc2ccccc2c1=O | inactive | –
58 | c1cc2c3c(cccc3c1)CC2 | inactive | –
59 | O=c1ssc(Cl)c1Cl | – | 1.94 µM (active)
60 | O=S(=O)(F)C(F)(F)C(F)(F)C(F)(F)C(F)(F)C(F)(F)C(F)(F)C(F)(F)C(F)(F)F | inactive | –
61 | CCOP(=S)(S)OCC | inactive | –
62 | OCC(F)(F)OC(F)(F)C(F)(F)OC(F)(F)CO | inactive | –
63 | ClC(Cl)(Cl)c1ccccc1 | inactive | –
64 | CC(Cc1ccc(OCC(=O)O)cc1)NCC(O)c1csc(C(F)(F)F)n1 (stereo not given) | inactive | –
65 | CC(C)(C)c1ccc(O)cc1 | inactive | –
66 | O=C(O)C(F)(F)OC(F)(F)C(F)(F)OC(F)(F)C(=O)O | inactive | –
67 | c1ccc(OP(Oc2ccccc2)Oc2ccccc2)cc1 | inactive | –
68 | OCC1CO1 (stereo not given) | inactive | –
69 | NC(=O)C(F)(F)C(F)(F)F | inactive | –
70 | O=[N+]([O-])c1ccccc1 | inactive | –
71 | Nc1ccc(Cl)cc1 | inactive | –
72 | O=[N+]([O-])c1ccc(Cl)c(Cl)c1 | inactive | –
73 | CCOP(=S)(Oc1ccc([N+](=O)[O-])cc1)c1ccccc1 (stereo not given) | – | 22.6 µM (active)
74 | CC(C)(C)OOC(C)(C)C | inactive | –
75 | CCCCN(CCCC)N=O | inactive | –
76 | Cc1ccc(O)cc1C | inactive | –
77 | O=C(O)C(Cl)Cl | inactive | –
78 | c1nc[nH]n1 | inactive | –
79 | c1ccc2c(c1)Nc1ccccc1S2 | – | 20 µM (active)
80 | COP(=O)(CCC(=O)NCO)OC | inactive | –
81 | CCOS(=O)(=O)OCC | inactive | –
82 | Nc1ccc([N+](=O)[O-])cc1Cl | inactive | –

Read-out: not listed separately
Test: BSK_SAg_SRB: Viability Assessment in the BioMAP Diversity Plus: SAg Assay (AID 2283096);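 note: cells read one day after compound addition; hits may be either gain or loss of signal compared with DMSO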
Conditions: primary human HUVEC with PBMC
Summary of the method: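 Compounds were added to a human vascular co-culture of umbilical vein endothelium and PBMC. After 24 h, parallel cultures were fixed with 10% TCA, stained with 0.1% sulforhodamine B and read at 560 nm. Gain or loss of signal was fitted relative to DMSO.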

Row | Structure (SMILES) | outcome | AC50
83 | CN(C)C(=O)Cl | inactive | –
84 | CCC(C)(C)c1ccc(O)cc1 | inactive | –
85 | CCOP(=S)(OCC)SCn1nnc2ccccc2c1=O | inactive | –
86 | c1cc2c3c(cccc3c1)CC2 | inactive | –
87 | O=c1ssc(Cl)c1Cl | – | 6.23 µM (active)
88 | O=S(=O)(F)C(F)(F)C(F)(F)C(F)(F)C(F)(F)C(F)(F)C(F)(F)C(F)(F)C(F)(F)F | inactive | –
89 | CCOP(=S)(S)OCC | inactive | –
90 | OCC(F)(F)OC(F)(F)C(F)(F)OC(F)(F)CO | inactive | –
91 | ClC(Cl)(Cl)c1ccccc1 | inactive | –
92 | CC(Cc1ccc(OCC(=O)O)cc1)NCC(O)c1csc(C(F)(F)F)n1 (stereo not given) | inactive | –
93 | CC(C)(C)c1ccc(O)cc1 | inactive | –
94 | O=C(O)C(F)(F)OC(F)(F)C(F)(F)OC(F)(F)C(=O)O | inactive | –
95 | c1ccc(OP(Oc2ccccc2)Oc2ccccc2)cc1 | inactive | –
96 | OCC1CO1 (stereo not given) | inactive | –
97 | NC(=O)C(F)(F)C(F)(F)F | inactive | –
98 | O=[N+]([O-])c1ccccc1 | inactive | –
99 | Nc1ccc(Cl)cc1 | inactive | –
100 | O=[N+]([O-])c1ccc(Cl)c(Cl)c1 | inactive | –
101 | CCOP(=S)(Oc1ccc([N+](=O)[O-])cc1)c1ccccc1 (stereo not given) | inactive | –
102 | CC(C)(C)OOC(C)(C)C | inactive | –
103 | CCCCN(CCCC)N=O | inactive | –
104 | Cc1ccc(O)cc1C | inactive | –
105 | O=C(O)C(Cl)Cl | inactive | –
106 | c1nc[nH]n1 | inactive | –
107 | c1ccc2c(c1)Nc1ccccc1S2 | inactive | –
108 | COP(=O)(CCC(=O)NCO)OC | inactive | –
109 | CCOS(=O)(=O)OCC | inactive | –
110 | Nc1ccc([N+](=O)[O-])cc1Cl | inactive | –
